{
  "source": "PubChem BioAssay AID1259319",
  "about": "(Sanford-Burnham Center for Chemical Genomics, 2017)",
  "note": "Hit rate of the full screen: of about 3,000 compounds, about 1,800 (60%) were called active.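 Rule for the calls: active = activation at or above a set limit, or at least 3 SD above the negative control mean; inactive = the rest.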 So high a share suggests a set chosen from earlier hits. Not all results are given here.",
  "data": [
    {"target": "Nuclear receptor subfamily 1 group D member 1 (Homo sapiens) (UniProt P20393)", "sequence (P20393 whole entry, looked up)": "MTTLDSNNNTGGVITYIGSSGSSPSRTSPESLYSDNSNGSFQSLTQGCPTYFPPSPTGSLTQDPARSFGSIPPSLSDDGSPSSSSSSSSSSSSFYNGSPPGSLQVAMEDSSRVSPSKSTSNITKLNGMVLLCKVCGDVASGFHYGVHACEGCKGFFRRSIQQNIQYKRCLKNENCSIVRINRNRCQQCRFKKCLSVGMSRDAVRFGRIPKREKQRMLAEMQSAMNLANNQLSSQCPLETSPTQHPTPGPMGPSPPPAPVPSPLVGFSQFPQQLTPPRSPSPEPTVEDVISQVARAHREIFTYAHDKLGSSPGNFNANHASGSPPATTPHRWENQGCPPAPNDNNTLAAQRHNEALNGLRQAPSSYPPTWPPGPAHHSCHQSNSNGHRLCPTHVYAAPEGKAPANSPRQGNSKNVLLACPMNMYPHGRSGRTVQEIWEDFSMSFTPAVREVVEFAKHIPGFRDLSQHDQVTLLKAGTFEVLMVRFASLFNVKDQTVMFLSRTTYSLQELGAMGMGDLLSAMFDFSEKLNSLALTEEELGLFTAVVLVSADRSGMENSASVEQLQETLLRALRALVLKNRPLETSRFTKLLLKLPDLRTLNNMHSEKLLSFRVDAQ", "assay": "Rev-erbα–DNA interaction modulation, retest – biochemical, FITC-DNA, fluorescence polarization, single point, confirmation (AID 1259319);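 note: 0% = 35 nM protein with DMSO and 100% = 750 nM protein high control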", "settings": "Rev-erb alpha FITC-DNA binding, 90 min, at 25 µM, hits give high values", "values": [
      {"compound": "CCOC(=O)c1ccc(NC(=O)c2c(NCc3ccccc3)[nH]c(=O)[nH]c2=O)cc1", "activation": "1.79% (inactive)"},
      {"compound": "Cc1ccc(-c2nc3c(C)cc(Br)cn3c2Cc2ccccc2)cc1", "activation": "14.9% (active)"},
      {"compound": "COC(=O)c1cccc(Cn2ccc3ccc(-c4ccc5ccn(C(=O)C6CCCCC6)c5c4)cc32)c1", "activation": "43.5% (active)"},
      {"compound": "CSc1ccc(-c2c(C#N)c(N)nc3c2c(C)nn3-c2ccccc2)cc1", "activation": "7.01% (inactive)"},
      {"compound": "CC(C)C(C)NC(=O)COc1nc2ccccc2nc1N(C)C1CCCCC1", "note": "(stereo not given)", "activation": "7.89% (inactive)"},
      {"compound": "CC1(C)Cc2nc3sc4c(SCC(=O)NC(c5ccccc5)c5ccccc5)ncnc4c3cc2CO1", "activation": "138% (active)"},
      {"compound": "COc1cc(OC)cc(-c2nc(=S)n3ccsc3n2)c1", "activation": "2.77% (inactive)"},
      {"compound": "CCC(C(=O)NC1CCCC1)N(C(=O)c1snc(C(N)=O)c1N)c1ccc2c(c1)OCCO2", "note": "(stereo not given)", "activation": "20.2% (active)"},
      {"compound": "CC(=O)c1ccc(S(=O)(=O)N2CCN(c3nc4c(C)c(C)ccc4cc3C#N)CC2)cc1", "activation": "181% (active)"},
      {"compound": "O=C(NCc1ccc(Cl)cc1)c1cc2c(nc3sccn32)s1", "activation": "19.2% (active)"},
      {"compound": "COc1ccc2[nH]c(C(=O)Nc3ccccc3Cl)cc2c1", "activation": "30.5% (active)"},
      {"compound": "N#Cc1c(-c2ccc(F)cc2)cc(C2CC2)nc1SCC(=O)c1cccs1", "activation": "65.1% (active)"},
      {"compound": "CN1/C(=C\\C=C2\\N=C(c3ccc(F)cc3)OC2=O)C(C)(C)c2ccccc21", "activation": "5.84% (inactive)"},
      {"compound": "CCCNC(=O)Nc1ccc2c(c1)C(=O)N(C)[C@H]1CC[C@H](CC(=O)NCC3CCCCC3)O[C@@H]1CO2", "activation": "63.1% (active)"},
      {"compound": "COCCCNc1nc2c(-c3cccc(C)c3)nnn2c2ccc(Cl)cc12", "activation": "28.8% (active)"},
      {"compound": "COc1ccc(-c2nn(C)c(=O)c3ccccc23)cc1NC(=O)COc1ccccc1", "activation": "33.9% (active)"},
      {"compound": "COC(=O)c1ccc(NC(=O)c2cc(Cl)ccc2OC)cc1", "activation": "32.8% (active)"},
      {"compound": "Cc1ccc(C(=O)Nc2nnc(-c3cccs3)s2)cc1C", "activation": "-3.7% (inactive)"},
      {"compound": "C=CCn1c(=NC(=O)c2ccc(S(=O)(=O)N3CCCC3)cc2)sc2cc(NC(C)=O)ccc21", "activation": "34.3% (active)"},
      {"compound": "COc1ccc(CCNC(=O)CSc2nc(-c3ccc(OC)c(OC)c3)ccc2C#N)cc1", "activation": "37% (active)"},
      {"compound": "COc1ccc(-c2c(C)cc3oc(=O)cc(-c4ccccc4)c3c2C)cc1C=O", "activation": "8.9% (inactive)"},
      {"compound": "CN(C)c1ccc(/C=C2\\NC(=S)N(Cc3ccccc3)C2=O)cc1", "activation": "37.3% (active)"},
      {"compound": "NC(N)=Nc1nc2ccc(Br)cc2c(=O)[nH]1", "activation": "21.2% (active)"},
      {"compound": "CN1C(=O)c2cccc3c(N)ccc(c23)C1=O", "activation": "225% (active)"},
      {"compound": "O=S(=O)(c1ccc(Br)cc1)c1nc(-c2ccccc2)oc1NCc1cccnc1", "activation": "5.25% (inactive)"},
      {"compound": "CCC(C)C1(C2CCCC2)NC(=O)NC1=O", "note": "(stereo not given)", "activation": "-1.67% (inactive)"},
      {"compound": "COc1ccc(Cc2nnc(NC(=O)c3ccc(OC)cc3OC)s2)cc1", "activation": "9.03% (inactive)"},
      {"compound": "CC(=O)c1cc(C#N)c(SCC(=O)Nc2nccs2)nc1C", "activation": "29% (active)"},
      {"compound": "Cc1sc2ncnc(N3CCC(C(=O)Nc4nc5ccc(Cl)cc5s4)CC3)c2c1C", "activation": "51% (active)"},
      {"compound": "COc1cccc(-c2ccc(C#N)c(SCC(=O)NCCc3ccc(Cl)cc3)n2)c1", "activation": "13.2% (inactive)"},
      {"compound": "COc1ccc(C2=NN(C(=O)CSc3nc(=O)n4ccc(C)cc4n3)C(c3ccc(C)cc3)C2)cc1", "note": "(stereo not given)", "activation": "4.15% (inactive)"},
      {"compound": "COc1ccc(C(=O)Nc2cccc(NC(=O)c3ccc(OC)cc3OC)n2)c(OC)c1", "activation": "4.36% (inactive)"},
      {"compound": "Cc1cc(C)c2nc(SCC(=O)N(C)C3CCS(=O)(=O)C3)cc(C)c2c1", "note": "(stereo not given)", "activation": "34.9% (active)"},
      {"compound": "COc1nc(-c2ccc(Cl)cc2)ccc1-c1noc(-c2cccs2)n1", "activation": "46.9% (active)"},
      {"compound": "C=CCn1c(=NC(=O)c2cccs2)sc2cc(NC(C)=O)ccc21", "activation": "33.8% (active)"},
      {"compound": "Cc1nc2nc(SCC(=O)Nc3cccc(F)c3)[nH]c2cc1Br", "activation": "20% (active)"},
      {"compound": "Cc1nc(N2CCN(c3ccccn3)CC2)c2c(C)c(C(=O)Nc3ccc(F)c(Cl)c3)sc2n1", "activation": "17.3% (inactive)"},
      {"compound": "Cc1nn(C)cc1N1C(=O)c2cccc3c(N)ccc(c23)C1=O", "activation": "181% (active)"},
      {"compound": "CCCCCn1nnnc1C1c2ccccc2C(=O)N1Cc1ccco1", "note": "(stereo not given)", "activation": "-8.88% (inactive)"},
      {"compound": "CCOc1ccc(NC(=O)CSc2ncnc3c2sc2ccccc23)cc1", "activation": "107% (active)"},
      {"compound": "c1ccc(-c2cc(-c3nnc4sc(-c5ccccn5)nn34)[nH]n2)cc1", "activation": "26.1% (active)"},
      {"compound": "CCCCNC(=O)CSc1nc2n[nH]c(C)c2c(=N)n1-c1cccc(Cl)c1C", "activation": "26.6% (active)"},
      {"compound": "CN1/C(=c2/s/c(=C3/C(=O)N(c4ccccc4)NC3=Nc3ccccc3)n(C)c2=O)C(C)(C)c2ccccc21", "activation": "29.8% (active)"},
      {"compound": "CCOc1cc(-c2cc(-c3ccc(OC)cc3)nc(N)c2C#N)ccc1O", "activation": "13.9% (inactive)"},
      {"compound": "Oc1ccc2ccc3cccc[n+]3c2c1", "activation": "41.7% (active)"},
      {"compound": "COC(=O)c1c(NC(C)=O)sc(C(=O)Nc2ccccc2OC)c1C", "activation": "9.45% (inactive)"},
      {"compound": "Cc1ccc(S(=O)(=O)c2nnn3c2nc(N2CCN(c4ccccn4)CC2)c2ccccc23)cc1", "activation": "65.4% (active)"},
      {"compound": "Cc1nc2nc(SCC(=O)c3ccccc3)[nH]c2cc1Br", "activation": "45% (active)"},
      {"compound": "CC1(C)CC2CC(C)(CN2c2ncnc3ccc(Br)cc23)C1", "note": "(stereo not given)", "activation": "14% (inactive)"},
      {"compound": "Cc1cc(NC(=O)CSc2nc3cc(Cl)ccc3c(=O)n2Cc2ccco2)no1", "activation": "16.1% (inactive)"},
      {"compound": "Cc1cc2cc3c(cc2nc1SCC(=O)Nc1c(C)cccc1C)CCC3", "activation": "16.2% (inactive)"},
      {"compound": "CCOc1ccc(-c2nnc3ccc(SC)nn23)cc1", "activation": "26% (active)"},
      {"compound": "O=C(COc1ncnc2c(Cl)cc(Cl)cc12)N1CCN(S(=O)(=O)c2ccccc2)CC1", "activation": "14.4% (inactive)"},
      {"compound": "CCOC(=O)c1c(C)oc2cc(Br)c(OCC(N)=O)cc12", "activation": "40.3% (active)"},
      {"compound": "CCOC(=O)c1ccc(NC(=S)Nc2cc(C)cc(C)n2)cc1", "activation": "4.33% (inactive)"},
      {"compound": "O=c1cc(N2CCCCC2)c(-c2ccccc2)nn1Cc1cccc(F)c1", "activation": "8.56% (inactive)"},
      {"compound": "COc1ccc(S(=O)(=O)N2CCOCC2)cc1C(=O)Nc1nc2ccccc2s1", "activation": "20.7% (active)"},
      {"compound": "COCc1cc(C)nc(SCC(=O)Nc2cccc(C)c2)c1C#N", "activation": "-4.78% (inactive)"},
      {"compound": "COc1ccc(CNC(=O)c2nnn(CC(=O)Nc3cc(C)cc(C)c3)c2N)cc1", "activation": "21.9% (active)"},
      {"compound": "COc1cc(Cl)c(C)cc1NC(=O)COC(=O)c1cc(SC)ccc1Cl", "activation": "23.3% (active)"},
      {"compound": "Cc1cc(Br)ccc1NC(=O)c1sc2ncn(CC(=O)N3CCN(c4ccccn4)CC3)c(=O)c2c1C", "activation": "37.6% (active)"},
      {"compound": "Cc1cc(C)c2c(-c3ccc(F)cc3)c(C#N)c(=O)n(C)c2n1", "activation": "24.5% (active)"},
      {"compound": "COC(=O)Cn1c(=NC(=O)c2cc(OC)c(OC)c(OC)c2)sc2cc(OC)ccc21", "activation": "14.3% (inactive)"},
      {"compound": "O=C(CCn1c(SCC(=O)c2ccccc2)nc2ccccc2c1=O)NCc1ccc(F)cc1", "activation": "36.3% (active)"},
      {"compound": "c1ccc2c(-c3nn4nnnc4c4ccccc34)cccc2c1", "activation": "29.3% (active)"},
      {"compound": "Cc1ccc(S(=O)(=O)c2c[nH]c3ccc(Cl)cc3c2=O)cc1", "activation": "137% (active)"},
      {"compound": "Cn1c(=NC(=O)c2ccc3c(c2)OCCO3)sc2cc(S(C)(=O)=O)ccc21", "activation": "12.7% (inactive)"},
      {"compound": "CN1C(=O)c2ccc(C(=O)Nc3ccc(Br)cn3)cc2C1=O", "activation": "30.1% (active)"},
      {"compound": "Cc1cc(=O)oc(C)c1C(=O)N1CCCCC1", "activation": "-0.804% (inactive)"},
      {"compound": "CCN(CC)c1ccc2cc(C(N)=O)/c(=N\\NC(=O)c3ccncc3)oc2c1", "activation": "25.4% (active)"},
      {"compound": "N#Cc1c(N)nc2c3c(sc(=N)c2c1N)NC(=O)CC3c1ccccc1Cl", "note": "(stereo not given)", "activation": "35% (active)"},
      {"compound": "CCOc1cccc(C(=O)Nc2nnc(-c3cccs3)s2)c1", "activation": "-1.11% (inactive)"},
      {"compound": "Cc1cc(C(C)(C)C)n2nc(C)c(-c3ccccc3)c2n1", "activation": "4.3% (inactive)"},
      {"compound": "CCOc1ccc2cc(C#N)c(SCC(=O)OC)nc2c1", "activation": "90.1% (active)"},
      {"compound": "CCCCCCSc1ccc(-c2nc3ccc(Cl)cn3c2NCc2ccccc2)cc1", "activation": "12.7% (inactive)"},
      {"compound": "COc1ccc(-c2nnc(SCC(=O)c3ccc4c(c3)OCCO4)o2)cc1", "activation": "28.7% (active)"},
      {"compound": "COc1ccc(-n2nc(C(=O)NCC(=O)Nc3cccc(C)n3)c3ccccc3c2=O)cc1", "activation": "10.2% (inactive)"},
      {"compound": "CS(=O)(=O)c1ccc2nc(NC(=O)c3ccc(N4CCCC4=O)cc3)sc2c1", "activation": "18.3% (active)"},
      {"compound": "C=C(C)C1CC=C(C)/C(=N\\NC(=O)CNc2ccccc2OC)C1", "note": "(stereo not given)", "activation": "6.76% (inactive)"},
      {"compound": "O=C(Nc1nnc(-c2ccccc2F)s1)c1ccccc1F", "activation": "25.2% (active)"},
      {"compound": "O=C(COC(=O)c1cccc(Br)c1)Nc1cccc2c1C(=O)c1ccccc1C2=O", "activation": "18.5% (active)"},
      {"compound": "CCOC(=O)c1sc(NC(=O)CCN2CCOCC2)c(C(=O)OCC)c1C", "activation": "5.98% (inactive)"},
      {"compound": "CC(C)OCCCNC(=O)CN1C(=O)/C(=C/c2ccccc2F)Oc2ccccc21", "activation": "-0.363% (inactive)"},
      {"compound": "CCOc1ccc2nc(Cl)c(C3CC(c4ccccc4)=NN3C(=O)c3cccs3)cc2c1", "note": "(stereo not given)", "activation": "-0.503% (inactive)"},
      {"compound": "S=c1nccc(-c2cc(Cl)sc2Cl)[nH]1", "activation": "36.6% (active)"}
    ]}
  ]
}
